Screens: PubChem BioAssay, several laboratories
A selection: hits, their analogues and other compounds. The true share with any hit is near 1.9%.
Efa HMGR inh – inhibitors of E. faecalis class II HMGR, primary screen, biochemical, Enterococcus faecalis; 190,000 tested, 0.41% active; inhibition, % at 10 µM; HMG-CoA reductase (Enterococcus faecalis, mvaE); AID 1066, 2008; purified E. faecalis HMGR, NADPH absorbance 340 nm kinetic;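 active = inhibition above a set limit, the median over all tested compounds plus 3 SD, cut at about 9.5% in these data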;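 also: enzyme runs in reverse so mevalonate oxidation gives rising NADPH absorbance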
Autophagy mod – autophagy modulators in MEF cells, primary screen, imaging, high-content, MEF GFP-LC3; MEF GFP-LC3 puncta imaging; test concentration mostly 10 µM; calls only at 10 µM (by protocol); 190,000 tested, 0.98% active; AID 463193, 2010;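 active = percentage of spot-positive cells more than 3 SD above its plate mean, without a fluorescence outlier flag or 80% toxicity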
Ins promoter up – insulin promoter activators in MIN6 cells, imaging, high-content screening, mouse beta cells. z-score at 5 µM. AID 1625, 2009. 190,000 tested, 0.3% active. MIN6 insulin promoter-GFP reporter; hits give high values;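 active = z-score above 3 at 5 µM with at least 500 cells counted in the well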
INS promoter inh – inhibitors of insulin promoter-driven GFP, primary screen, imaging, TRM-6 cells (human fetal islet line), eGFP reporter, cell count. reporter expression induced with tamoxifen. inhibition, % at 2 µM. 130,000 tested, 0.9% active;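 active = inhibition above the mean plus 3 SD, with well images judged a real hit on visual review, cut at about 60% in these data, passing the limit was not always enough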
Each line names hits and unclear results; the compound was inactive in the other large screens.

Cc1nc(NCc2ccco2)c(C#N)c2c1COC(C)(C)C2	none
CCS(=O)(=O)N1Cc2ccccc2CC1C(=O)OCC(=O)Nc1ccc(C)cc1 (configuration not stated)	Ins promoter up 5
N#C/C(=C\C1CC2C=CC1C2)c1nc2ccccc2[nH]1 (configuration not stated)	INS promoter inh 79
CCn1c(CSc2nnc(-c3ccncc3)n2C)nc2cc(C(=O)O)ccc21	none (no result: Efa HMGR inh, Autophagy mod, INS promoter inh)
Cc1cccc(N(CC(=O)NC2CCCCC2)C(=O)Cn2nnc(-c3ccc(C)o3)n2)c1	none (no result: INS promoter inh)
Cc1cc(O)ccc1N/C=C/c1onc(C)c1[N+](=O)[O-]	none
Nc1nc(SCc2ccccc2)ns1	none
CCN(CC)S(=O)(=O)c1ccc(N2CCCCC2)c(NC(=O)/C(C#N)=C/c2ccc(OC)cc2)c1	none
N#Cc1nc(N2CCOCC2)nc(N2CCOCC2)n1	Ins promoter up 3.3 (no result: INS promoter inh)
COC(=O)C1=C(CSc2nc3c(cc2C#N)CN(C)CC3)OC(N)=C(C#N)C1c1ccc(F)cc1 (configuration not stated)	Efa HMGR inh 14 (no result: Ins promoter up)
CCN(CC)CCNC(CC(=O)Nc1ccc(Cl)cc1Cl)C(=O)O (configuration not stated)	INS promoter inh 94 (no result: Ins promoter up)
CCCc1cnc(N2CCN(S(C)(=O)=O)CC2)nc1	none (no result: Efa HMGR inh, Autophagy mod, INS promoter inh)
O=C(Cn1cccc1C(=O)c1ccccc1)NCc1ccco1	Efa HMGR inh 14
Nc1[nH]nc2nc3ccccc3cc12	Efa HMGR inh 10
CCOc1ccnc(OCC)c1Br	INS promoter inh 79
CNC(=O)Nc1cccc(C(F)(F)F)c1	INS promoter inh 81.2
CNC(=O)Cn1nc(-c2ccc(C)c(S(=O)(=O)N(C)C)c2)c2ccccc2c1=O	none
Nc1cccc2c1C(=O)N(C(=O)c1cccc(S(=O)(=O)N3CCCC3)c1)C2=O	Ins promoter up 3.1
O=C(/C=C\Nc1ccc(Cl)cn1)c1ccc(Br)cc1	Efa HMGR inh 11
Cc1ccc2nc(-c3cccc(N)c3)[nH]c2c1	INS promoter inh 80 (no result: Ins promoter up)
NC(=O)c1ccsc1NC(=O)COC(=O)Cc1ccsc1	none
CCCCn1c(SCC(=O)Nc2cc(C(F)(F)F)ccc2Cl)nnc1C(CC)N(C)C (configuration not stated)	Autophagy mod active
COc1cc(C2C(C(=O)OC(C)C)=C(C)Nc3ncnn32)cc(OC)c1OC (configuration not stated)	Autophagy mod active (no result: INS promoter inh)
COc1ccc(NC(=O)c2ccc(-c3nn(C)c(=O)c4ccccc34)cc2)cc1C(N)=O	none (no result: Efa HMGR inh, Autophagy mod, INS promoter inh)
NC(=O)c1ccsc1NC(=O)C1CCCN1S(=O)(=O)c1ccc(Cl)cc1 (configuration not stated)	none
CC(C)c1nc2sc3c(NCc4ccco4)ncnc3c2c2c1COC(C)(C)C2	none (no result: INS promoter inh)
CC(C)(C)NC(=O)NC(=O)COC(=O)CNS(=O)(=O)c1ccc(Br)cc1Cl	none
CC(C)CNC(=S)NC(=O)c1ccc(F)cc1	none
Cc1cc(C(=O)Nc2cccc3cccnc23)ccc1[N+](=O)[O-]	none (no result: INS promoter inh)
CC(C)(C)CC(=O)NCc1ccc(F)cc1	INS promoter inh 73
C=CCn1nnnc1-c1cc(Cl)cc(Cl)c1	none
CN(C)/N=C/C=C1\CCC/C(=C\c2ccc(F)c(F)c2)C1=O	Autophagy mod active (no result: INS promoter inh)
Cc1ccc(N(CN2CCCC2=O)C(=O)c2ccccc2)cc1	none (no result: INS promoter inh)
CCCCCCC(=O)Nc1ccc(C(=O)N/N=C/c2cccnc2)cc1	none (no result: INS promoter inh)
COc1ccccc1OCC(O)Cn1c(=N)n(Cc2ccccc2)c2ccccc21 (configuration not stated)	Autophagy mod active, Ins promoter up inconclusive
COc1ccc(N(C(=O)CNC(=O)c2cccs2)C(C(=O)NCC2CCCO2)c2ccc(OC)c(OC)c2)cc1 (configuration not stated)	none (no result: INS promoter inh)
CC(C(=O)Nc1ccccc1)N(c1cccc(Cl)c1)S(C)(=O)=O (configuration not stated)	none (no result: INS promoter inh)
CCOc1ncccc1C(=O)OCC(=O)c1ccccc1Br	none
COc1ccc(CCNC(=O)c2ccc(CNS(=O)(=O)c3cc(C)ccc3C)cc2)cc1OC	none
Cc1ccc(NC2=NCC(=O)N2C2CCCC2)cc1	none (no result: INS promoter inh)
Cc1cc(NCCN2CCOCC2)n2nc(C)c(-c3ccc(Cl)cc3)c2n1	Autophagy mod active
CCS(=O)(=O)N1Cc2ccccc2CC1C(=O)OCC(=O)Nc1ccc(SC(F)F)cc1 (configuration not stated)	none
CCN(CC)c1ccc2c(Cl)c(Br)c(=O)oc2c1	Autophagy mod active (no result: Ins promoter up)
CCCc1nn(CCc2ccccn2)c(N)c1CC	INS promoter inh 69 (no result: Ins promoter up)
Cc1ccc(NC(=O)c2ccc(C(C)(C)C)cc2)cc1[N+](=O)[O-]	none
COc1ccc2cc3c(N)nn(C(=O)C4CCC(C(C)(C)C)CC4)c3nc2c1 (configuration not stated)	INS promoter inh 60.0
CCCCOc1ccc(-c2nnn(CC(=O)NCc3ccco3)n2)cc1	Autophagy mod active
CCOc1ccccc1OCC(=O)NCCc1ccc(S(N)(=O)=O)cc1	none
Cc1ccccc1C(=O)c1cccn1CC(=O)NCc1ccco1	none (no result: Ins promoter up, INS promoter inh)
COc1ccccc1C(=O)NNC(=O)c1cccc(Cl)c1	Autophagy mod active (no result: INS promoter inh)
COc1cccc(CNC(=O)Cc2nc3nc(C)cc(C)n3n2)c1	none (no result: Ins promoter up, INS promoter inh)
COc1ccc(C2c3[nH]c4ccccc4c3CCN2Cc2cccn2-c2ncccn2)cc1C (configuration not stated)	Autophagy mod active (no result: Ins promoter up, INS promoter inh)
CC(C)C(=O)c1cc2c(cc1NC(=O)c1cccs1)OCCO2	INS promoter inh 71 (no result: Ins promoter up)
COC(CNC(=O)CNC(=S)N(Cc1ccccc1)Cc1cccnc1)OC	Efa HMGR inh 9.6
Cc1sc(NC(=O)c2sc3nc4c(C)cccc4cc3c2N)c(C#N)c1C	Autophagy mod active (no result: Ins promoter up)
Cc1ccccc1-c1nn(-c2ccc(F)cc2F)cc1CNCCCN(C)C	none (no result: INS promoter inh)
CCn1c(O)c(/C=C/C=C/C=Nc2ccccc2)sc1=S	none
Cc1cc2c(N)cccc2nn1	none
O=C(N/C(=C/c1cccs1)C(=O)N1CCOCC1)c1ccccc1	none
C=CCNC(=O)c1c(C(F)(F)F)nn(C)c1Cl	Efa HMGR inh 9.6 (no result: INS promoter inh)
CCCCC(=O)Nc1ccccc1C(=O)N1CCOCC1	INS promoter inh 71
CCOc1ccccc1NC(=O)C(OC(=O)C1CC1)c1ccccc1 (configuration not stated)	none (no result: Efa HMGR inh, Autophagy mod, INS promoter inh)
CCOC(=O)c1c(NC(=O)c2cc(C(C)C)on2)sc(C(C)=O)c1C	none (no result: Ins promoter up)
Cc1cc(C)c(S(=O)(=O)c2ccccc2)c(OC(=O)c2c(Cl)cc(Cl)cc2Cl)n1	none
CCN(CC)S(=O)(=O)c1cc(NC(=O)COC(=O)c2sc3ccccc3c2Cl)ccc1C	none
CCCCCn1nc(C)c(/C=N/NC(=O)c2ccoc2C)c1C	INS promoter inh 93 (no result: Ins promoter up)
O=C(NNC(=O)C1CCN(S(=O)(=O)c2ccc(Cl)cc2)CC1)c1ccncc1	Efa HMGR inh 13 (no result: INS promoter inh)
CCOC(=O)c1c(C)oc2cc(Cl)c(O)c(CN(C)C)c12	none (no result: Efa HMGR inh, Autophagy mod, INS promoter inh)
